Here are results for two sequences from article PMC7862700, “An all-to-all approach to the identification of sequence-specific readers for epigenetic DNA modifications on cytosine”.

What all share (assay): DAPPL (digital affinity profiling via proximity ligation, sequencing); 10 mM Tris-HCl pH 7.5, 50 mM NaCl, 1 mM DTT, 4% glycerol, room temperature, 30 min; GST-TFs on glutathione beads, 16-mer random dsDNA library, 0.1% formaldehyde crosslink after washing; high values mean tight binding
Common to all, as to details: protein: recombinant; tags: N-terminal GST; dsDNA, one strand shown

One assay has as its target T1, FLI1 (Homo sapiens, UniProt Q01543 1-452).
T1 sequence: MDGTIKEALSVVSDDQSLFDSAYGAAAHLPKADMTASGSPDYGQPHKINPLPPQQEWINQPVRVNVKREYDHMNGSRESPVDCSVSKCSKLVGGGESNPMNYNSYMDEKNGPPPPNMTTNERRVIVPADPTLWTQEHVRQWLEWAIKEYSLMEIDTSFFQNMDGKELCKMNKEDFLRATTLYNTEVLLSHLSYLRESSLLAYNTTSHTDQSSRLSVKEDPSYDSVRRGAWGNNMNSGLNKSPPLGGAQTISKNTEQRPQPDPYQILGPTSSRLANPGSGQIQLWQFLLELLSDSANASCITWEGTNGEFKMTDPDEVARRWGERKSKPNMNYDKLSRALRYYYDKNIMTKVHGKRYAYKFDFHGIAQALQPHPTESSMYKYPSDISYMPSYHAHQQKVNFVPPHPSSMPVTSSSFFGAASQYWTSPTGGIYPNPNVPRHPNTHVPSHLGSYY
Put shortly: (§1)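 Sequencing on an Illumina NextSeq500 followed washing, crosslinking with 0.1% formaldehyde, proximity ligation (BsaI/T4 ligase, 1 h, 37 °C) and PCR amplification of pools that had been incubated for 30 min at room temperature with 200 nmole of a random double-stranded 16-mer DNA library in Tris/NaCl/DTT/glycerol buffer. Each pool held DNA-barcoded human transcription factors, expressed in yeast as GST fusions and captured on glutathione beads, plus a tag-only sample. Binding signal is a hexamer's read frequency for a factor divided by its frequency in the tag-only sample.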

In a further assay the target is T2, ELK1 (Homo sapiens, UniProt P19419 1-428).
T2 sequence: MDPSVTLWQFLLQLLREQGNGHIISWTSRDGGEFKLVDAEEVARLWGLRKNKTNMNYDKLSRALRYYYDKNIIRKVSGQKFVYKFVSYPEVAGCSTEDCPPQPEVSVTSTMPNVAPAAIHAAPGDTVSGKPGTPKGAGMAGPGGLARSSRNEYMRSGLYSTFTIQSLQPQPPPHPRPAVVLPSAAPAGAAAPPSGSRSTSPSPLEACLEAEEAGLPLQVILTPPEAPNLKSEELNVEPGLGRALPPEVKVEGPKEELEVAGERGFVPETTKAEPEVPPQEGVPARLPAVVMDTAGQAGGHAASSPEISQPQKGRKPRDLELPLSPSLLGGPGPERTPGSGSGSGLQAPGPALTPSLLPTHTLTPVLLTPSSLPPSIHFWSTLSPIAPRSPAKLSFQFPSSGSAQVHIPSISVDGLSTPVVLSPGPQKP
Put shortly: as §1

In a further assay the target is T3, GABPA (Homo sapiens, UniProt Q06546 1-454).
T3 sequence: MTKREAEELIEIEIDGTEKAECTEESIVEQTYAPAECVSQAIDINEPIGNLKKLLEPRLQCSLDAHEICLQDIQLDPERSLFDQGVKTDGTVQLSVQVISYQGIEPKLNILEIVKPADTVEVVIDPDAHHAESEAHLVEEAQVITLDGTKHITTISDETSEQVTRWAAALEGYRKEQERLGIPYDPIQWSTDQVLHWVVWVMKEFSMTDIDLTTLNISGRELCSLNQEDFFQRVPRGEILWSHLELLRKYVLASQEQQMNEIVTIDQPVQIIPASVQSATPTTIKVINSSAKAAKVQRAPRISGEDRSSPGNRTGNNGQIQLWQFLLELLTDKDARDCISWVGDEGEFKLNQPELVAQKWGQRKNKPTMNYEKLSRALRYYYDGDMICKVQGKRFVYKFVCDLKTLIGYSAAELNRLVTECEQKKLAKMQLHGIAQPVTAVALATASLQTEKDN
The gist of the method:
as §1

A further assay has as its target T4, ERG (Homo sapiens, UniProt P11308 1-479).
T4 sequence: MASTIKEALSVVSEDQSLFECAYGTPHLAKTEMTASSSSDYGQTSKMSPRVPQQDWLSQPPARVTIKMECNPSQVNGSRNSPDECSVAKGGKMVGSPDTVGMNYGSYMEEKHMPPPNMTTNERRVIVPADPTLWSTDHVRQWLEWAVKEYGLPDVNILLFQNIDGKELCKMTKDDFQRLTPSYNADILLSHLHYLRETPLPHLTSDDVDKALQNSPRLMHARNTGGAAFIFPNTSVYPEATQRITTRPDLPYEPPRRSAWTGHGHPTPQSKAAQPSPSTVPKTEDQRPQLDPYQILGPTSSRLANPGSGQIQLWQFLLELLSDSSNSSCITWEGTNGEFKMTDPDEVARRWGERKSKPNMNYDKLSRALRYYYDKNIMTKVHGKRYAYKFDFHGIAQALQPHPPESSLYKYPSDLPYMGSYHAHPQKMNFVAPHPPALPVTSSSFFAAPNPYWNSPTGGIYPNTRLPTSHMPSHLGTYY
Put shortly: as §1

The next assay concerns the target ELF1 (Homo sapiens, UniProt P32519 1-619). The gist of the method:
as §1

A further assay deals with T5, EHF (Homo sapiens, UniProt Q9NZC4 1-300).
T5 sequence: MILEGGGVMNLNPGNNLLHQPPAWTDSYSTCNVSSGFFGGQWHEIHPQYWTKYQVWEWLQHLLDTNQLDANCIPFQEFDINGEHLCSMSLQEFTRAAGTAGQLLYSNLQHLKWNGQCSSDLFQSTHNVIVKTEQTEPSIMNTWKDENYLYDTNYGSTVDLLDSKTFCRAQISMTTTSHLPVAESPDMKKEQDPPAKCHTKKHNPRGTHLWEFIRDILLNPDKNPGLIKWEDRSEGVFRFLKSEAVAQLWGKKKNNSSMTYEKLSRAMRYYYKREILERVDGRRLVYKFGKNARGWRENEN
Put shortly:
as §1

The next assay has as its target SPI1 (Homo sapiens, UniProt P17947 1-270). The gist of the method: as §1
The target of the next assay is SPIB (Homo sapiens, UniProt Q01892 1-262). Put shortly:
as §1

Another assay deals with T6, FEV (Homo sapiens, UniProt Q99581 1-238).
T6 sequence: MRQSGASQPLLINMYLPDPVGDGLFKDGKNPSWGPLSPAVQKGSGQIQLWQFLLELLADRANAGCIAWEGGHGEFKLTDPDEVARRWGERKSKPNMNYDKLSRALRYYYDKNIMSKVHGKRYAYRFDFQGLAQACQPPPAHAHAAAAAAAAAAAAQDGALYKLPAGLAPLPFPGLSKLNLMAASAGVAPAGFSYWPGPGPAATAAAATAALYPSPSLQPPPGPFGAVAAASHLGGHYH
The gist of the method: as §1

For another assay, the target named is ETV5 (Homo sapiens, UniProt P41161 1-510). Put shortly:
as §1

For another assay, the target named is T7, SPIC (Homo sapiens, UniProt Q8N5J4 1-248).
T7 sequence: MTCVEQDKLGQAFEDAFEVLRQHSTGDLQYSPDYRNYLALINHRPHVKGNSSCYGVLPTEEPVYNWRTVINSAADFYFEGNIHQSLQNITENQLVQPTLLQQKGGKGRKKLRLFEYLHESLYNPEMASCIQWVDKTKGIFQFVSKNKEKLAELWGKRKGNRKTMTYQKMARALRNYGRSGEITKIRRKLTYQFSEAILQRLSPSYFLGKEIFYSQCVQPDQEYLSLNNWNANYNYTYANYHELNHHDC
The gist of the method: as §1

In another assay the target is ELF4 (Homo sapiens, UniProt Q99607 1-663). The gist of the method: as §1
In another assay the target is T8, ELK4 (Homo sapiens, UniProt P28324-2 1-405).
T8 sequence: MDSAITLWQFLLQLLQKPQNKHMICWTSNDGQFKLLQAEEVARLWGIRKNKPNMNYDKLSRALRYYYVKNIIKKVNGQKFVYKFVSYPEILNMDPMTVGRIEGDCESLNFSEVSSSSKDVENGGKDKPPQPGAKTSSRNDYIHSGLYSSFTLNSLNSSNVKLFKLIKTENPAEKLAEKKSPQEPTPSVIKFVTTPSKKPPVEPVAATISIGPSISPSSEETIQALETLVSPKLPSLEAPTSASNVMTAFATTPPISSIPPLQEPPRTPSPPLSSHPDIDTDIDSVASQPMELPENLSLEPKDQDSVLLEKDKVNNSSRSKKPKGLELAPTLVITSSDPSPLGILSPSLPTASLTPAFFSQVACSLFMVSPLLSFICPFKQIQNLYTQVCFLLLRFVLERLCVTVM
The gist of the method:
as §1

The next assay addresses T9, ETV2 (Homo sapiens, UniProt O00321 1-342).
T9 sequence: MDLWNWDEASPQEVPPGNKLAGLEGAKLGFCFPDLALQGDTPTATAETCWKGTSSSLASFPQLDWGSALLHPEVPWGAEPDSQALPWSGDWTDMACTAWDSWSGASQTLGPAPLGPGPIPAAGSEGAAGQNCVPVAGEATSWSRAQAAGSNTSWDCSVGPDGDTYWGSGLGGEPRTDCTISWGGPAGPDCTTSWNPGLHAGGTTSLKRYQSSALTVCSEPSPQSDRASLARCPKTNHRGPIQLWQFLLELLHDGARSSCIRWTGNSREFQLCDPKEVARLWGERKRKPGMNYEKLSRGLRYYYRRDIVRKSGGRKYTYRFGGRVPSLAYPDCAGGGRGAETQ
The gist of the method:
as §1

The target in another assay is T10, ELF3 (Homo sapiens, UniProt P78545 1-371).
T10 sequence: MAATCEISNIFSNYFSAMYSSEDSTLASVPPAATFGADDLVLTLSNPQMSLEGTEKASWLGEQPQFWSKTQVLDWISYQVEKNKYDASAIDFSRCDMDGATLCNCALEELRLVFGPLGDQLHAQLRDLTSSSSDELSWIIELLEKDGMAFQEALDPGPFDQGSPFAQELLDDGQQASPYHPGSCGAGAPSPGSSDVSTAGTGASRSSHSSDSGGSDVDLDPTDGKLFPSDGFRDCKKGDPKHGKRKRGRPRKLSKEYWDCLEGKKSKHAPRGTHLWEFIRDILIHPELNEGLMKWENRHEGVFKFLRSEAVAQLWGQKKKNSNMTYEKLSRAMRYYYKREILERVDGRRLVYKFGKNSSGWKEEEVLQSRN
The gist of the method:
as §1

The target in the next assay is ETV1 (Homo sapiens, UniProt P50549 1-477). Put shortly:
as §1

Sequence of SPIB (Q01892 whole entry): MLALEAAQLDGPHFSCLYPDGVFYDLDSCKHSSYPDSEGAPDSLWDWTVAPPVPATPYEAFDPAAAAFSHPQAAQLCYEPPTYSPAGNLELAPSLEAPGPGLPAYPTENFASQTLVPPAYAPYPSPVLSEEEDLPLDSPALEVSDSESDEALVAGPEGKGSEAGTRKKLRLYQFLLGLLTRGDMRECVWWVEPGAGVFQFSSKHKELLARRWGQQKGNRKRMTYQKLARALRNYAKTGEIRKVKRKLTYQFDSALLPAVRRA
Sequence of ETV1 (P50549 whole entry): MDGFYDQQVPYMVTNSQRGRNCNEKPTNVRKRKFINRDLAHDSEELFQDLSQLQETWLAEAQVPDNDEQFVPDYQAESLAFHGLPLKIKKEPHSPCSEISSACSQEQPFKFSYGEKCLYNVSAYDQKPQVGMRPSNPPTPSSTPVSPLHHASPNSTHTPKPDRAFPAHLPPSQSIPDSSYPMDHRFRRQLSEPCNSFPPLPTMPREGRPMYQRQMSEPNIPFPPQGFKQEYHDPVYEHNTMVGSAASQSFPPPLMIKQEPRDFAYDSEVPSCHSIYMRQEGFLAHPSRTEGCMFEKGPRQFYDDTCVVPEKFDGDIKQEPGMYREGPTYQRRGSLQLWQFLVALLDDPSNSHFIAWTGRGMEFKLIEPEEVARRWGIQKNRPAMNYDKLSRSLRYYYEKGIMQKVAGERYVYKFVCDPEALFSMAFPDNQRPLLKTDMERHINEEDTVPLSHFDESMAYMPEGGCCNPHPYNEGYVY
Sequence of ELF1 (P32519 whole entry): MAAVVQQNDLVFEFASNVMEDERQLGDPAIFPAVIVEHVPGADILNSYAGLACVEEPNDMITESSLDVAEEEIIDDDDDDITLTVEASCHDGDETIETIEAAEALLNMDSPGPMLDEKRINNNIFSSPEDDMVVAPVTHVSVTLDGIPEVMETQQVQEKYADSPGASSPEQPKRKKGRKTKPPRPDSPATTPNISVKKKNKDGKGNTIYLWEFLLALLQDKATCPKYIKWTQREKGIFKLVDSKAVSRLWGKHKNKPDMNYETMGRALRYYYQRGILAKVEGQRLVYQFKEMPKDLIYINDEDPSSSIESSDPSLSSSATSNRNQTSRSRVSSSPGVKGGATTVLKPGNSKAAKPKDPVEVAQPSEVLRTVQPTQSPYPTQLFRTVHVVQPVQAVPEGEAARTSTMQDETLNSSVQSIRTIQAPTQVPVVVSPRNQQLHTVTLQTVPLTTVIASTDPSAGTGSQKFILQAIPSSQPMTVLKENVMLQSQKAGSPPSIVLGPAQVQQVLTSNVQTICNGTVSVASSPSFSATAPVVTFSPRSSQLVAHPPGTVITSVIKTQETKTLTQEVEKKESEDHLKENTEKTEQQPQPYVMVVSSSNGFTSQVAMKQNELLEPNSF
Sequence of ETV5 (P41161 whole entry): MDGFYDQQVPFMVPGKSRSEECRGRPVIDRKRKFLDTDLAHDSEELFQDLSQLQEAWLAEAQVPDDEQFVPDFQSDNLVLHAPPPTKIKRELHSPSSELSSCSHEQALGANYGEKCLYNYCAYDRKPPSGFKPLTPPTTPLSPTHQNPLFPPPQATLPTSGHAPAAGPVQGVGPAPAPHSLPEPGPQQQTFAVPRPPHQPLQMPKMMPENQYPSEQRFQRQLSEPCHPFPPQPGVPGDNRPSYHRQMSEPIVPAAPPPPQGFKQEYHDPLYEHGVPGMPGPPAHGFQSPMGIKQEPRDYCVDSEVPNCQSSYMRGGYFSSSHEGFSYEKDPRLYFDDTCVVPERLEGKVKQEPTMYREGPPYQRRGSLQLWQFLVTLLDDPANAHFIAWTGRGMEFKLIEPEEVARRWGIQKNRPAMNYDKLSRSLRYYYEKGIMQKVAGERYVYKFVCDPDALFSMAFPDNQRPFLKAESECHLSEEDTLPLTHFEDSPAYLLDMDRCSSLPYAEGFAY
Sequence of ELF4 (Q99607 whole entry): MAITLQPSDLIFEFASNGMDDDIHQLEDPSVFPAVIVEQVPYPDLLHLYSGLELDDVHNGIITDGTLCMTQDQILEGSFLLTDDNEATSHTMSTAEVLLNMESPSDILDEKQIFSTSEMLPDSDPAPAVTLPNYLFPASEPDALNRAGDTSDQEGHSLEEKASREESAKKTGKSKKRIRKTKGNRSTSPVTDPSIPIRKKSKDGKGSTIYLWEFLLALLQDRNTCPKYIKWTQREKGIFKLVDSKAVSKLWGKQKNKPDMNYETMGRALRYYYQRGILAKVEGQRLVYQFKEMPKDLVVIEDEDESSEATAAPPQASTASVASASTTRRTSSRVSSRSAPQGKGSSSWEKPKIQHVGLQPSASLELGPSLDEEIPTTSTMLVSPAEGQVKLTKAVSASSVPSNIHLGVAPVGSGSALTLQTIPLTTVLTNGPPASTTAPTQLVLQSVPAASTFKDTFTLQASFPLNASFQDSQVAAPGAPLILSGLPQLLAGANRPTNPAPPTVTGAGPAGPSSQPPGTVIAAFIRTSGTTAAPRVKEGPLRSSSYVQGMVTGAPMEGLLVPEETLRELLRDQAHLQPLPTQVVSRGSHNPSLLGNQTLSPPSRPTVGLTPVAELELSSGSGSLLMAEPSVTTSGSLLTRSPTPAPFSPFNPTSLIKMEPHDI

Regarding AACACC, the binding signal with FLI1 is 1.19 fold enrichment (6-mer frequency, TF over GST control); with ELK1 it was 1.18 fold enrichment (6-mer frequency, TF over GST control); with GABPA it was 1.11 fold enrichment (6-mer frequency, TF over GST control); in the assay with ERG it was 1.15 fold enrichment (6-mer frequency, TF over GST control); with ELF1 it was 1.11 fold enrichment (6-mer frequency, TF over GST control); with EHF, 1.12 fold enrichment (6-mer frequency, TF over GST control). Besides, the binding signal with SPI1 is 1.04 fold enrichment (6-mer frequency, TF over GST control); with SPIB it was 1.16 fold enrichment (6-mer frequency, TF over GST control); in the assay with FEV, 1.15 fold enrichment (6-mer frequency, TF over GST control); with ETV5, 1.04 fold enrichment (6-mer frequency, TF over GST control); in the assay with SPIC it was 1.02 fold enrichment (6-mer frequency, TF over GST control); with ELF4, 1.14 fold enrichment (6-mer frequency, TF over GST control). In addition, the binding signal with ELK4 was 1.13 fold enrichment (6-mer frequency, TF over GST control); with ETV2, 1.15 fold enrichment (6-mer frequency, TF over GST control); with ELF3, 1.09 fold enrichment (6-mer frequency, TF over GST control); with ETV1 it was 1.13 fold enrichment (6-mer frequency, TF over GST control).
CCCTGT: the binding signal with FLI1 was 1.18 fold enrichment (6-mer frequency, TF over GST control); with ELK1, 1.02 fold enrichment (6-mer frequency, TF over GST control); with GABPA, 1.2 fold enrichment (6-mer frequency, TF over GST control); in the assay with ERG, 1.21 fold enrichment (6-mer frequency, TF over GST control); with ELF1, 1.17 fold enrichment (6-mer frequency, TF over GST control); with EHF, 1.09 fold enrichment (6-mer frequency, TF over GST control). For the same sequence, the binding signal is 1.07 fold enrichment (6-mer frequency, TF over GST control) in the assay with SPI1; 1.12 fold enrichment (6-mer frequency, TF over GST control) in the assay with SPIB; 1.04 fold enrichment (6-mer frequency, TF over GST control) with FEV; 1.11 fold enrichment (6-mer frequency, TF over GST control) with ETV5; 1.2 fold enrichment (6-mer frequency, TF over GST control) with SPIC; 1.11 fold enrichment (6-mer frequency, TF over GST control) with ELF4. The binding signal with ELK4 is 1.25 fold enrichment (6-mer frequency, TF over GST control); with ETV2, 1.03 fold enrichment (6-mer frequency, TF over GST control); with ELF3, 1.08 fold enrichment (6-mer frequency, TF over GST control); in the assay with ETV1 it was 1.06 fold enrichment (6-mer frequency, TF over GST control).
